This note sets out measurements from PubChem BioAssay (NCI).

The structures appear in SMILES notation. Compounds without any hit were thinned out: in the full panel of roughly 83,000, 20% have a hit.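 Single-dose data. Exposure time 48 hours. Values below 10 considered active.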 The source made the active and inactive calls.

The subject of the experiment is COLO 205 colon. Kind of experiment: NCI-60 one-dose screen, 48 h (100 = growth as untreated, 0 = no growth, -100 = all killed). The conditions noted are these: 10 µM.
For `CCN1CCN(CCC(=O)Nc2cccc(-n3cc(-c4ccncc4)c(-c4ccc(Cl)c(OC)c4)n3)c2)CC1`, the growth is -69.3% (active). To `O=C1/C=C/[C@@H](O)[C@@H]2C[C@@H](O)C[C@H]2/C=C/CCC[C@H](C(F)(F)F)O1` belongs -44.6% (active); to `CC[C@@H](C(=O)[C@@H](C)[C@@H](O)[C@H](C)[C@@H]1O[C@@H]([C@@H](CC)C(=O)N(CC)CC)CC[C@@H]1C)C1O[C@]2(C=CC(=O)[C@]3(CC[C@@](C)([C@H]4CC[C@](O)(CC)[C@H](C)O4)O3)O2)[C@H](C)C[C@@H]1C` (stereo not given in full), 12.2% (inactive). To `COc1ccc(-c2cc(-c3ccc(Cl)cc3)nc(SCCCCCCC(=O)NO)n2)cc1OC` belongs 66.4% (inactive). Next, `N#CCc1csc(Cc2ccccc2)n1`: 117% (inactive); `CC(C)(C)OC(=O)CN1CCc2c(sc3ncnc(N/N=C/c4ccccc4Br)c23)C1`: 62.1% (inactive).

As for `CC(CN(C)C)Oc1ccccc1NC1=C(Cl)C(=O)C(Nc2ccccc2OC(C)CN(C)C)=C(Cl)C1=O` (stereo not given), the growth is -67.3% (active). Next, `Nc1ccn(Cc2nnc(CCC(=O)c3nc4ccccc4[nH]3)o2)c(=O)n1`: 103% (inactive); `CC(C)(C)OC(=O)CN1CCc2c(sc3ncnc(N/N=C/c4cccc5ccccc45)c23)C1`: 18.4% (inactive); `CCOC(=O)c1cc(C(=O)c2ccc(Cl)cc2)n2ccc(-c3cc[n+](CC(=O)c4ccc(OC)cc4)cc3)cc12`: 42.8% (inactive). To `NS(=O)(=O)Oc1ccc(NC(=O)C2CCCCCC2)cc1` belongs 112% (inactive). Turning to `NNC(=O)Oc1c(Cl)cc(Cl)cc1[N+](=O)[O-]`, the growth was 110% (inactive). Next, `O=C1c2ccccc2C(=O)c2c1ccc(C(Br)Br)c2[N+](=O)[O-]`: 69.6% (inactive); `COc1ccc(NC(=O)C2CC3C=CC2C3)c([N+](=O)[O-])c1` (stereo not given): 115% (inactive); `CC[C@@H](C(=O)[C@H](C)[C@H](O)[C@@H](C)[C@H]1O[C@H]([C@@H](CC)C(=O)N(CC)CC)CC[C@H]1C)C1O[C@]2(C=C[C@@H](O)[C@]3(CC[C@@](C)([C@H]4CC[C@](O)(CC)[C@H](C)O4)O3)O2)[C@H](C)C[C@@H]1C` (stereo not given in full): -20.2% (active). To `COc1cc(-c2nn(-c3cccc(NC(=O)NCCNC(=O)c4cccc(C(F)(F)F)c4)c3)cc2-c2ccncc2)ccc1Cl` belongs 39.7% (inactive); to `O=C(O)c1cc([N+](=O)[O-])ccc1Oc1ccccc1`, 104% (inactive); to `CCOC(=O)c1cc(C(=O)c2cc(OC)c(OC)c(OC)c2)n2nc(C)ccc12`, -39.4% (active). To `CC[C@@H](C(=O)[C@@H](C)[C@@H](O)[C@H](C)[C@@H]1O[C@@H]([C@@H](CC)C(=O)O)CC[C@@H]1C)C1O[C@]2(C=CC(=O)[C@]3(CC[C@@](C)([C@H]4CC[C@](O)(CC)[C@H](C)O4)O3)O2)[C@H](C)C[C@@H]1C` (stereo not given in full) belongs 10.1% (inactive); to `Cc1ccc(S(=O)(=O)N(C)CCCCCC(=O)O)cc1`, 107% (inactive); to `COc1ccc(C2=Cn3c(CCC(=O)c4nc5ccccc5[nH]4)nnc3SC2)cc1`, 123% (inactive). Turning to `CCCN(CCC)C(=O)[C@H](CC)[C@@H]1CC[C@@H](C)[C@@H]([C@H](C)[C@@H](O)[C@@H](C)C(=O)[C@H](CC)C2O[C@]3(C=C[C@@H](O)[C@]4(CC[C@@](C)([C@H]5CC[C@](O)(CC)[C@H](C)O5)O4)O3)[C@H](C)C[C@@H]2C)O1` (stereo not given in full), the growth was -64.2% (active).

Regarding `OCC1OC(n2cnc3c(NCc4ccco4)ncnc32)C(O)C1O` (stereo not given), the growth was 19.6% (inactive).

Consider `CC[C@@H](C(=O)[C@H](C)[C@H](O)[C@@H](C)[C@H]1O[C@H]([C@@H](CC)C(=O)O)CC[C@H]1C)C1O[C@]2(C=C[C@@H](O)[C@]3(CC[C@@](C)([C@H]4CC[C@](O)(CC)[C@H](C)O4)O3)O2)[C@H](C)C[C@@H]1C` (stereo not given in full), for which the growth is 8.73% (active). Next, `O=C(/C=C/c1cccc(B(O)O)c1)c1cccc(B(O)O)c1`: -90.8% (active); `Cc1ccc(Cl)cc1NC(=O)CCl`: 110% (inactive); `COc1cc(/C=C/c2cc(/C=C/c3ccc(O)c(OC)c3)nc(N)n2)ccc1O`: -50.4% (active).

Take `C/C(=N\O)c1ccc(NC(=O)CSc2nnc(-c3ccccc3)n2-c2ccccc2)cc1`: the growth was 53.3% (inactive). In the case of `O=C(NCCCNS(=O)(=O)c1ccc(Cl)cc1)Nc1ccc(-n2cc(-c3ccncc3)c(-c3ccc(Cl)c(O)c3)n2)cc1`, the growth is 16.4% (inactive). Next, `CS(=O)(=O)c1nccc(-c2c(-c3cccc(OCCN4CCOCC4)c3)nc3sccn23)n1`: 97.9% (inactive); `C=CCSC(CC)(CC)C(=O)NC`: 120% (inactive). Next, `CCn1c(SC/C(=N/O)c2ccccc2)nnc1-c1ccccc1`: 115% (inactive); `CCN(CC)CCOc1ccc2c(c1O)C(=O)c1ccccc1C2=O`: 46.6% (inactive). In the case of `CS(=O)(=O)c1nccc(-c2c(-c3cccc(O)c3)nc3sccn23)n1`, the growth was 114% (inactive).

For `CC(=O)[C@H]1CC[C@]2(C)[C@@H]1CC[C@@H]1[C@@]3(C)CC(CCC#N)(CCC#N)C(=O)C(C)(C)[C@@H]3CC[C@]12C`, the growth is 106% (inactive). To `COc1cc(-c2nn(-c3cccc(NC(=O)CN4CCOCC4)c3)cc2-c2cccnc2)ccc1Cl` belongs 88.3% (inactive). Turning to `CNS(=O)(=O)Oc1ccc(-c2sc3cc(OS(=O)(=O)NC)ccc3c2C(=O)c2ccc(OCCN3CCCCC3)cc2)cc1`, the growth was 77.9% (inactive). Next, `Clc1ccc(/C=C2\CCCC3C2=Nc2ccccc2NC3c2ccc(Cl)cc2)cc1` (stereo not given): 68.2% (inactive).

Turning to `CCOS(=O)(=O)c1c(C(C)C)cc(C(C)C)cc1C(C)C`, the growth was 104% (inactive). Next, `COc1cc(/C=C/c2cc(/C=C/c3ccc(O)c(OC)c3)n(C(=O)Nc3ccccc3Cl)n2)ccc1O`: -73.5% (active).
